Holding throughout (set-up): scale not given: direction of the effect not stated beside the values
The target of test [1] is Protein translocase subunit SecA (Escherichia coli (strain K12)) (UniProt P10408). As to the kind of experiment: Assay to Identify E. coli SecA ATPase Inhibitors. The test is classed as functional. As to conditions: 30 µM.
The target in test [2] is T1, Ubiquitin-activating enzyme e1, putative (Leishmania donovani (strain BPK282A1)) (UniProt E9BSI1).
T1 sequence (whole entry): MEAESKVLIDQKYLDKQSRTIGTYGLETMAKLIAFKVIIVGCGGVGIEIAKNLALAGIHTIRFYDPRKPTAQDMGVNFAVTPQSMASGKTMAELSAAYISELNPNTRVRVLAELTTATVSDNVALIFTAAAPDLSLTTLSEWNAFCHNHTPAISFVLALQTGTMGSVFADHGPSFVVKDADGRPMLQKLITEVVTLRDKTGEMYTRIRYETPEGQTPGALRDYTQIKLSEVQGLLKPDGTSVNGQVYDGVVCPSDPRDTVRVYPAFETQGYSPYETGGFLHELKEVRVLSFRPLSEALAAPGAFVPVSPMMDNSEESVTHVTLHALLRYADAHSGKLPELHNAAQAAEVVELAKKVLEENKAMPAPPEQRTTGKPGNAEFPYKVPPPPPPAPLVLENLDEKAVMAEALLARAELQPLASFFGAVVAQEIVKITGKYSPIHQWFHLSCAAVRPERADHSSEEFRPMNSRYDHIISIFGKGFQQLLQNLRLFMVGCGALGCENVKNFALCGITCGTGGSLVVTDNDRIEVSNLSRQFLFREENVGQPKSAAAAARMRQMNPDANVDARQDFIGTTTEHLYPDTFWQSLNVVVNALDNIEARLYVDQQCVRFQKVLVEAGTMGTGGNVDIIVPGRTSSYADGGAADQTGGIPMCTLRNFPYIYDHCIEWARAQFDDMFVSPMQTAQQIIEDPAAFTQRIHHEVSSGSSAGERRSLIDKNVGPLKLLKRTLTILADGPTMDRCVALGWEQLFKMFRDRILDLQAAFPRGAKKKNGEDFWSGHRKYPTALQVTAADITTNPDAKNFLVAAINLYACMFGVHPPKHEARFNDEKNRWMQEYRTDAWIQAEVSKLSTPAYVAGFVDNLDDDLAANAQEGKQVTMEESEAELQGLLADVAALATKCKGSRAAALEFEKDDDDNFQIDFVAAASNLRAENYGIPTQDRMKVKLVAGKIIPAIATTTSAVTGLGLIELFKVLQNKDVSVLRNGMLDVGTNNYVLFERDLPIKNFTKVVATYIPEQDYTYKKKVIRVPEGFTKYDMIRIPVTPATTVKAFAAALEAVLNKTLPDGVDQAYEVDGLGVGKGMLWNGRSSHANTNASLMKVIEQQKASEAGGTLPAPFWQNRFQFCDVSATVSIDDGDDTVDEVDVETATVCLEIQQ
As to the kind of experiment: Leishmania donovani Ubiquitin Activating Enzyme (LdE1). The test is classed as functional. The settings on record: 30 µM.

The target in test [3] is Sialic acid-binding Ig-like lectin 9 (Homo sapiens) (UniProt Q9Y336). Description: Hs-Siglec9 ALPHAscreen SOP 20170721. As to conditions: 10 µM. On the technique in general: Bead proximity is the source of the signal in Alpha formats.
For test [4], the system named is Trypanosoma cruzi. As to the kind of experiment: Trypanosoma cruzi phosphomannomutase and mannose-1-phosphate guanylyltransferase assay. The test is classed as functional. The settings on record: 10 µM.
Test [5] deals with T2, Arginase-2, mitochondrial (Homo sapiens) (UniProt P78540).
T2 sequence (whole entry): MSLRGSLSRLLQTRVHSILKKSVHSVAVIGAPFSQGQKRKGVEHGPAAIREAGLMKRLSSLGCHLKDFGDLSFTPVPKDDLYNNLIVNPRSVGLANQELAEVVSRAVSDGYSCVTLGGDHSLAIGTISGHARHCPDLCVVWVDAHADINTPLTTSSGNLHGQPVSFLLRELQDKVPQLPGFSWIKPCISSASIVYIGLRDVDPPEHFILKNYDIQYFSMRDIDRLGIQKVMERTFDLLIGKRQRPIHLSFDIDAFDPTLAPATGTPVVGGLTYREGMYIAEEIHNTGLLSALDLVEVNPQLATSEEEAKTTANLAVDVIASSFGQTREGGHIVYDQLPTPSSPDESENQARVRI
Description: in vitro enzyme assay to detect the production of urea directly proportional to the activity of Arginase II. Also: in the data most compounds retested in dose-response had high values. It counts as functional. As to conditions: 33.3 µM.

The target of test [6] is T3, Proteasome subunit beta (Trypanosoma cruzi) (UniProt O96673).
T3 sequence (whole entry): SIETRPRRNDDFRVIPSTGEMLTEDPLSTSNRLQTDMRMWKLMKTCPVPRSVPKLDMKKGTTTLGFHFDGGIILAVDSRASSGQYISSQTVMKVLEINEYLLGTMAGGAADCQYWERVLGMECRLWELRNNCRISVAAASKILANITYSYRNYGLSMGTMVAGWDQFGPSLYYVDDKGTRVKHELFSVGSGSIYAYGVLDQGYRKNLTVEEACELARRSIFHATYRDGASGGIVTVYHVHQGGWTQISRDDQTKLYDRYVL
Description: Trypanosoma cruzi proteasome chymotrypsin-like activity (TcProtChymo) assay. Also: in the data most compounds retested in dose-response had high values. As to conditions: 9.37 µM. It counts as functional.

Test [7] is filed under the species Homo sapiens. Description: To identify inhibition of the IFN signalling (Jak-Stat) pathway via expression of an eGFP reporter gene under the control of an IFN-stimulated response element (ISRE) containing MxA promoter. The test is classed as functional. The settings on record: 30 µM. (A reporter such as luciferase makes a cellular process visible.)
In test [8] the target is T4, Tyrosyl-tRNA synthetase, putative (Trypanosoma cruzi (strain CL Brener)) (UniProt Q4DSP6).
T4 sequence (whole entry): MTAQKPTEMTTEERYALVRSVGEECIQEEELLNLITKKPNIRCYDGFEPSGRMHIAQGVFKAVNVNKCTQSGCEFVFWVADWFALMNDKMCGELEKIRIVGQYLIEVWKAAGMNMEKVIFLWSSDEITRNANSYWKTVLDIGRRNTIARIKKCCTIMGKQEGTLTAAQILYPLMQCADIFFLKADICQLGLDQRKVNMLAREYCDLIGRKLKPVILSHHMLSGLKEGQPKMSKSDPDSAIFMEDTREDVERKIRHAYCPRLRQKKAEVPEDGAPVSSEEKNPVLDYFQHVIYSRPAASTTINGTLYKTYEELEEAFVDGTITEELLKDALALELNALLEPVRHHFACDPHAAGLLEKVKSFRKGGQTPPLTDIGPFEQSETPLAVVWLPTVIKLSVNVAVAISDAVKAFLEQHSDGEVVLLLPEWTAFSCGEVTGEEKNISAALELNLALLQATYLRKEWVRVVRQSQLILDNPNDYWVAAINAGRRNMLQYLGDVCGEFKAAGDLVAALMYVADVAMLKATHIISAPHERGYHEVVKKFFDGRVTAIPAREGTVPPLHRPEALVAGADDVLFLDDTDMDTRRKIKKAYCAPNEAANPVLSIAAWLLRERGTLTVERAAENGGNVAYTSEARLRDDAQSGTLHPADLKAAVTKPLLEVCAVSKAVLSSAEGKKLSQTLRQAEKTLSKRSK
As to the kind of experiment: Trypanosoma cruzi tyrosyl tRNA synthetase (TcYRS) _High Tyrosine SOP. Also: in the data most compounds retested in dose-response had high values. It counts as functional. As to conditions: 30 µM.

In test [9] the target is T4, Tyrosyl-tRNA synthetase, putative (Trypanosoma cruzi (strain CL Brener)). As to the kind of experiment: Trypanosoma cruzi tyrosyl tRNA synthetase (TcYRS) SOP. It counts as functional. As to conditions: 30 µM.
The target in test [10] is Chromo domain-containing protein 1 (Saccharomyces cerevisiae (strain ATCC 204508 / S288c) (Baker's yeast)) (UniProt P32657). As to the kind of experiment: ScCHD-1 Enzyme Inhibition Assay. Also: in the data most compounds retested in dose-response had high values. As to conditions: 30 µM. The test is classed as functional.

For part of these data: Results with a measured potency or affinity are listed apart.

Chromo domain-containing protein 1 (Saccharomyces cerevisiae (strain ATCC 204508 / S288c) (Baker's yeast)), sequence (P32657 whole entry, the tested form may be a part): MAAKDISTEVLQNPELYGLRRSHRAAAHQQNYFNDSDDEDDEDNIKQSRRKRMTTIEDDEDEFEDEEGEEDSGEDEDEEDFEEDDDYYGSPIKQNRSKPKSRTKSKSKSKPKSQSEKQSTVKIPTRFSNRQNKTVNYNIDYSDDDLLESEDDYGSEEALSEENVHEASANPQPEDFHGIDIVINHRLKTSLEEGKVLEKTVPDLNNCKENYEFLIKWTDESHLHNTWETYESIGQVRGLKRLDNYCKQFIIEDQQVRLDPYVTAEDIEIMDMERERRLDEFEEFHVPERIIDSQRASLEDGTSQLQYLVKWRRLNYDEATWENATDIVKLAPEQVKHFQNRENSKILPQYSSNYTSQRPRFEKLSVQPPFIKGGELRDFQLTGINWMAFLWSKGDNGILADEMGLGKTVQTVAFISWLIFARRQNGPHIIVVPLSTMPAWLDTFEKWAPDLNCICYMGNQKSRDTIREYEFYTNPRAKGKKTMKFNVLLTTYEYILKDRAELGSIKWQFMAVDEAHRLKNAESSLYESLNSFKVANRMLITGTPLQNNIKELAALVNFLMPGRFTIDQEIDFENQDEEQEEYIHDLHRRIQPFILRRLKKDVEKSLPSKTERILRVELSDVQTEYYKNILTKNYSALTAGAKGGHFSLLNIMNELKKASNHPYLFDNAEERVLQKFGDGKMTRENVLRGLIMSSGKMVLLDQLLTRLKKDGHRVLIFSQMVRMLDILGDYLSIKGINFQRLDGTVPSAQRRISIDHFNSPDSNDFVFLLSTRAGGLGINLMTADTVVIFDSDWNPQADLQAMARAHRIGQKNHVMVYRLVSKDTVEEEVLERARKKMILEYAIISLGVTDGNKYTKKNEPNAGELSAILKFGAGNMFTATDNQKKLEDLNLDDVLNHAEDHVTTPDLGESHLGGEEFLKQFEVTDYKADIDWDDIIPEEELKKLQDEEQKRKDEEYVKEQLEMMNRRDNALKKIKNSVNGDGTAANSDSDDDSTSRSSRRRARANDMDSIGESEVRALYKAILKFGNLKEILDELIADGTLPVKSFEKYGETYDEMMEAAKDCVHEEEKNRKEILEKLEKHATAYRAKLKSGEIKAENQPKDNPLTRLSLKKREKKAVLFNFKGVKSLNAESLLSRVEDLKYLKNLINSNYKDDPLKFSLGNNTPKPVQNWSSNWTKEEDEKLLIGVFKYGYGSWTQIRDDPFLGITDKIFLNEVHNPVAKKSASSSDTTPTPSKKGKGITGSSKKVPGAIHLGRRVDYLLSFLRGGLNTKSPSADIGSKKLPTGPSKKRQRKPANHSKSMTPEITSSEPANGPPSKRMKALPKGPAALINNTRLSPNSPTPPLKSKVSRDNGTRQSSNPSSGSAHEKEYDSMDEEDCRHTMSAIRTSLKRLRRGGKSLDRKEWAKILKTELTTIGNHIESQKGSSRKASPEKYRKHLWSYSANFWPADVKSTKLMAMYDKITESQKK
Protein translocase subunit SecA (Escherichia coli (strain K12)), sequence (P10408 whole entry): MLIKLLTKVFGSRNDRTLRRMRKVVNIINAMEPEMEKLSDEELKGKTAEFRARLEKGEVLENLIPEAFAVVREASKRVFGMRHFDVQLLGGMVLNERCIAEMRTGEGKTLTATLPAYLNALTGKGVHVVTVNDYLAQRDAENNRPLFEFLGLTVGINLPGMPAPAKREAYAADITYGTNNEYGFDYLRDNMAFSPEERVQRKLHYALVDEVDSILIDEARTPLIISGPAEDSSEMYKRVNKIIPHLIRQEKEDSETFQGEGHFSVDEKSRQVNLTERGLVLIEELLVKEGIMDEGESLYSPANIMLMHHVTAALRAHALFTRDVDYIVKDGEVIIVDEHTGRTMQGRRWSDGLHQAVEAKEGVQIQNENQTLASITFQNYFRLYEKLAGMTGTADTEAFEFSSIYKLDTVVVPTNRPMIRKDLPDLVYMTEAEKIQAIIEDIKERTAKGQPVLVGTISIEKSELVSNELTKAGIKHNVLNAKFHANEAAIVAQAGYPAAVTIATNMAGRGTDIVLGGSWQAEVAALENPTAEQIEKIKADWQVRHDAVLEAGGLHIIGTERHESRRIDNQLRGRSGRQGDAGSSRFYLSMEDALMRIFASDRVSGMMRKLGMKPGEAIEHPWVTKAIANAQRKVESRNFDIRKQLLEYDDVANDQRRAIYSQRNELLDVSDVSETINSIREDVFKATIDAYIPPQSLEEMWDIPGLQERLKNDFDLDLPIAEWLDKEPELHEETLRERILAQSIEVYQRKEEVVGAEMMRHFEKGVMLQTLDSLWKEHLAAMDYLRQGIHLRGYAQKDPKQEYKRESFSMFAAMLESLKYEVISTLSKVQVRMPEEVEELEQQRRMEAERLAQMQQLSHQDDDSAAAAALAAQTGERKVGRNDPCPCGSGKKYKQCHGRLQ
Sialic acid-binding Ig-like lectin 9 (Homo sapiens), sequence (Q9Y336 whole entry): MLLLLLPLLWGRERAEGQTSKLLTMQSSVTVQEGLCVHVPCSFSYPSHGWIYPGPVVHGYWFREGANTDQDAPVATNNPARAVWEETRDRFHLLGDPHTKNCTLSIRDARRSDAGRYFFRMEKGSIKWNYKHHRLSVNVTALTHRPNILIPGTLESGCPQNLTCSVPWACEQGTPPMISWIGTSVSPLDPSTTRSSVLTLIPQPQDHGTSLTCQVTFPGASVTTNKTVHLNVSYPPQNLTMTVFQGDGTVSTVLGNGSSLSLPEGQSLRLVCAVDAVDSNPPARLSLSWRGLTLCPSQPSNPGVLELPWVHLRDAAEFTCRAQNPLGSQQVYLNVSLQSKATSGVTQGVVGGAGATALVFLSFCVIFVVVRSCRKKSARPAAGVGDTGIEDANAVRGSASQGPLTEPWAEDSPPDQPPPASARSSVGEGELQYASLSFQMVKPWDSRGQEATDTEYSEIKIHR

For the compound `Cc1cccc(CN2CCc3nnc(CO)n3CC2)n1`, the Percent Effect in test [1] was -0.433%; in test [2], 19.5%; in test [3], -0.362%; in test [4], 0%; in test [5], 1.37%; in test [6] it was 13%. The Percent Effect in [7] is 16.8%; in test [8], 9.66%; in test [9], 15%; in test [10], -7.15%.
With `O=C(C1CCOC1)N1CCc2ncc(CNc3ccccn3)n2CC1` (stereo not given), the Percent Effect in test [1] is -0.228%; in test [2], 1.3%; in [3], 8.26%; in test [4], -0.682%; in [5], -1.62%; in test [6], 6.8%. Also, the Percent Effect in test [7] was 4.98%; in test [8], 3.68%; in [9], 5.13%; in [10], -14.8%.
Take `CCc1cc(O)nc(C2CCCN2C(=O)c2cccnc2)n1` (stereo not given): the Percent Effect in test [1] is 5.68%; in [2], 14.7%; in [3], -8.39%; in [4], -6.71%; in test [5], 3.1%; in test [6], 15.1%. Also, the Percent Effect was 13% in test [7], 0% in [8], 5% in test [9] and -14.4% in test [10].
As to `CC(C)CNc1nc(C(=O)/N=c2\[nH]nc(C(C)(C)C)s2)cs1`, the Percent Effect was 2.26% in test [1]; 8.11% in test [2]; -0.928% in [3]; -8.83% in test [4]; 1.75% in [5]; 12.3% in test [6]. Moreover, the Percent Effect in test [7] turned out to be 19.4%; in test [8], 5.85%; in test [9] it was 17.1%; in test [10] it was 1.47%.
Turning to `CC(C)NC(=O)N1CCC2(CC(=O)N(c3cccc(C#N)c3)C2)C1` (stereo not given), the Percent Effect was -4.66% in test [1]; -16.9% in test [2]; 0.438% in [3]; -3.6% in test [4]; -3.64% in [5]; 9.8% in test [6]. Also, the Percent Effect in [7] was -4.77%; in test [8], -0.526%; in [9], -35.9%; in [10], -0.524%.
For `CN(C)c1ccc(NC(=O)NCc2ccccn2)cn1`, the Percent Effect in test [1] is -1.7%; in test [2], 20.8%; in test [3], -3.66%; in test [4] it was -3.92%; in [5], -0.205%; in [6], 11.9%. For the same compound, the Percent Effect in test [7] is -8.9%; in [8], 5.88%; in [9], 18.8%; in [10], -9.39%.
Regarding `O=C(Cn1cc(-c2ccccc2)ncc1=O)Nc1ccncc1`, the Percent Effect in test [1] is -7.06%; in test [2] it was 5.41%; in test [3], 4.3%; in test [4], -0.097%; in [5], 3.85%; in test [6], 20%. For the same compound, the Percent Effect is -4.45% in test [7], 6.92% in test [8], 17.1% in [9] and 90.8% in test [10].
With `COc1c(C2CCCN2C(=O)c2cncnc2C)c(C)nn1C` (stereo not given), the Percent Effect in [1] is 0.687%; in test [2] it was 20.8%; in test [3] it was 0.3%; in test [4] it was -7.46%; in test [5], -3.48%; in [6], 18.8%. The Percent Effect in [7] was 21.6%; in test [8] it was 3.92%; in [9], 9.41%; in [10], -6.48%.
For the compound `COc1ccc(CN2CCC[C@@H]3CN(C(=O)c4ccco4)C[C@@H]32)cc1`, the Percent Effect in [1] was -4.96%; in [2], 11.7%; in [3], -12.3%; in [4] it was -3.6%; in [5], -4.05%; in [6], 17.6%. Moreover, the Percent Effect in test [7] turned out to be 3.21%; in test [8], 3.68%; in test [9] it was 10.3%; in test [10], 0.299%.
For the compound `CC(=O)N1C[C@@H](c2ccsc2)[C@@H]2CN(Cc3ccccc3)CC[C@@H]21`, the Percent Effect in test [1] was -3.48%; in [2], 12%; in test [3], 0.781%; in test [4], 1.77%; in test [5], 0.885%; in test [6], 12.2%. Further, the Percent Effect is 12.3% in [7], 10.6% in [8], 7.5% in test [9] and -25.4% in [10].
As to `Cn1cc(NC(=O)N2CCC(c3ccccc3)CC2)ccc1=O`, the Percent Effect in [1] was -1.84%; in test [2] it was 51.3%; in [3] it was 4.28%; in test [4], 8.92%; in [5] it was 9.43%; in test [6], 2.3%. In addition, the Percent Effect in test [7] was 23%; in test [8] it was 0.478%; in [9] it was 6.02%; in test [10], 1.81%.
For `Cc1ccc([C@@H]2CN(C(=O)c3csc(C)n3)C[C@H]2NC(=O)C2CC2)cc1`, the Percent Effect in [1] is -13.4%; in [2], 2.7%; in test [3], 0.978%; in [4], 0.097%; in [5] it was -0.35%; in test [6] it was 5.99%. For the same compound, the Percent Effect in [7] was 23.2%; in test [8] it was 3.72%; in test [9], 17.1%; in test [10], -2.85%.

The values above are taken from ChEMBL document CHEMBL3988442, “University of Dundee, Small-Polar-MMV Screening Library” (2021).
